Screens: PubChem BioAssay, National Center for Advancing Translational Sciences (NCATS)
A selection: hits, their analogues and other compounds. The true share with any hit is near 6.5%.
FMDV inh – foot and mouth disease virus antiviral activity. FMDV antiviral cell-based qHTS. Potency, µM (highest dose often 57.9 µM), without a hit: at the top dose activity change, negative = inhibition, hits mostly inhibitors. actives 1.2% (n = 410,000); calls by dose curve; tested in HEK293T cells; further: read-out not given here; potency means the concentration at half of the fitted maximal effect; nearly all actives have a fitted effect of over 45% in size
VACV mCherry inh – vaccinia inhibition (mCherry reporter); Vaccinia virus mCherry reporter infection, fluorescence; Potency, µM (titrated, usually from 36.5 µM), for the others: at the top dose activity change, negative = inhibition, actives largely listed as inhibitors; actives 0.63% (n = 310,000); AID 720579; calls by dose curve; tested in A549 cells; further: potency means the concentration at half of the fitted maximal effect; nearly all actives have a fitted effect of over 35% in size
Marburg entry inh – Marburg virus entry inhibition. Marburg virus pseudotyped entry inhibition, cell reporter. actives 1.8% (n = 300,000). Potency, µM (series often up to 37.8 µM), for inactives: at the top dose activity change, negative = inhibition, actives largely listed as inhibitors; calls by dose curve; tested in HEK293 cells; further: potency means the concentration at half of the fitted maximal effect
Lassa entry inh – blocks Lassa virus binding to or entry into cells | Lassa virus pseudotype entry inhibition, cell reporter | Potency, µM (series often up to 37.9 µM), inactives show at the top dose activity change, negative = inhibition, usual class: inhibitors | actives 1.2% (n = 300,000) | AID 540256; calls by dose curve; tested in HEK293 cells; further: potency means the concentration at half of the fitted maximal effect; nearly all actives have a fitted effect of over 50% in size
VACV Venus inh – inhibitors of vaccinia virus (Venus reporter); Vaccinia virus Venus reporter expression, fluorescence; Potency, µM (doses to about 36.5 µM), for the others: top-dose activity change, negative = inhibition, hits mostly inhibitors; actives 0.46% (n = 330,000); calls by dose curve; tested in A549 cells; further: potency means the concentration at half of the fitted maximal effect; nearly all actives have a fitted effect of over 30% in size
HCMV inh – inhibitors of human cytomegalovirus | HFF cells, HCMV-luciferase reporter, 72 h; active compounds read low | activity change, negative = inhibition, % at 57.5 µM | actives 4.5% (n = 410,000) | AID 1259415; in the data active means activity change below about -60%; inconclusive means no clear call, values can overlap the other calls; inactive means above about -39%
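Two-dose cell screen: HFF monolayers treated with compounds and infected with luciferase-expressing HCMV at 1 PFU/cell, 72 h at 37C, then lysed for luciferase measurement.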
Starred values were filed as active, the others as inactive; i = inactive; ? = inconclusive; nt = not tested or not shown; [ ] = dose if it differs, or a comment. On the % scale 0 is the no-effect control and ±100 the full control effect.

SMILES | FMDV inh | VACV mCherry inh | Marburg entry inh | Lassa entry inh | VACV Venus inh | HCMV inh
CC(=O)N1CCC2(CC1)CN(C(=O)Nc1cccc(C#N)c1)C2 | 4% | nt | nt | nt | nt | nt
COc1ccc(Nc2cc3c(cn2)nc(-c2ccc(OC)c(OC)c2)n3C)cn1 | nt | nt | nt | nt | nt | 21
CC(C)(CNC(=O)c1cc([N+](=O)[O-])ccc1N1CCC(Cc2ccccc2)CC1)N1CCOCC1 | -28% | nt | nt | nt | nt | -63*
O=C(CN1c2ccccc2S(=O)(=O)c2ccccc21)Nc1ccccc1Cl | -10% | -6% | nt | ? | -4% | 20
COc1ccccc1CNc1nc(NCc2ccccc2)nc2ccsc12 | ? | -18% | nt | nt | ? | ?
O=C1NC(=O)C(=Cc2ccc(-c3ccc(Cl)cc3)o2)C(=O)N1 | 32µM* | -16% | nt | nt | ? | nt
Cc1cccc(NC(=O)Cn2c(=O)nc(-c3ccccc3)c3ccccc32)c1C | 0% | i | nt | ? | -15% | 28
CCOC(=O)[C@]12Cc3cc(C)ccc3[C@H]1N(C1CCCCC1)C(=O)c1ccccc12 | 7.9µM* | ? | nt | nt | ? | -103*
O=C(O)COc1ccccc1C(Nc1cccnc1)c1cc(Cl)c2cccnc2c1O (centres undefined) | -6% | -2% | 17%[46.1 µM] | 27%[46.1 µM] | -2% | nt
CC(=O)Oc1ccc(-c2csc(Nc3cccnc3)n2)cc1 | 15% | -10% | ? | 3% | -8% | -102*
COc1ccccc1NC(=O)c1c(C)cc(C)nc1SCC(=O)Nc1ccc(C)c(C)c1 | -4% | i | 7.9µM* | -22%[46.1 µM] | -14% | ?
NCc1cn(Cc2ccccc2)nc1-c1ccccc1 | nt | -16% | nt | nt | -13% | nt
COc1cccc2c1NC1(C)c3ccccc3-n3nncc3CN1C2=O (centres undefined) | nt | nt | nt | nt | nt | -8
COc1ccccc1N(C)S(=O)(=O)c1ccc(Cl)c(C(=O)NNC(=O)c2ccccc2O)c1 | 10% | nt | nt | nt | nt | ?
COc1ccc2c(c1)OC[C@H]1[C@H]2N2C(=O)[C@H](C)NC(=O)[C@@]2(C)[C@H]1c1ccccc1 | -4% | i | nt | nt | -7% | -91*
C[C@@H]1CN([C@H](C)CO)C(=O)c2cc(Br)cnc2O[C@@H]1CN(C)C(=O)Cc1ccccc1 | 1% | i | nt | nt | -7% | 3
C/C(=N\Nc1cc(-c2ccccc2)nc(-c2ccccc2)n1)c1ccc(O)c(C)c1 | 5% | 0% | ? | 11% | ? | -64*
CCCCNc1c(-c2ccc(-c3ccc(C(C)=O)cc3)c(OC)c2)nc2cc(C)ccn12 | ? | ? | nt | nt | ? | -93*
C=CCn1c(C)cc(C(=O)CSc2nc3ccccc3[nH]2)c1C | -85% | nt | ? | 4.6µM* | nt | -92*
O=C1OC(/C(=C\Nc2ccc(F)cc2F)[N+](=O)[O-])c2ccccc21 (centres undefined) | -21% | -7% | -6%[46.1 µM] | -31% | -7% | -30
CCNc1ncc2nc(-c3ccccc3)c(=O)n(CCOC)c2n1 | 8% | nt | nt | nt | nt | nt
Cc1ccc2nc(CNC(=O)c3cc(NC(=O)c4ccccc4)cc4ncn(C5CCCC5)c34)cn2c1 | -10% | i | nt | nt | -15% | nt
COCCNC(=O)c1ccc(-c2nc(CS(=O)(=O)c3ccccc3)c(C)o2)cc1 | 0% | -11% | nt | -3%[46.1 µM] | 3% | 17
CCS(=O)(=O)c1ncc(Cl)c(C(=O)N(Cc2ccccc2)Cc2ccco2)n1 | 14µM* | -14%[7.34 µM] | ? | ? | -10%[7.34 µM] | -99*
Cc1nc(-c2cccc(NC(=O)c3ccco3)c2)cs1 | 5% | -19% | ? | 8%[46.1 µM] | -3% | -87*
SMILES | FMDV inh | VACV mCherry inh | Marburg entry inh | Lassa entry inh | VACV Venus inh | HCMV inh
CCCCc1oc2ccc(NS(C)(=O)=O)cc2c1C(=O)c1ccc(OCCCN(CCCC)CCCC)cc1 | nt | nt | nt | nt | nt | -82*
CCCCn1c(O)c(C(CC)=Nc2ccc(C(=O)O)cc2)c(=O)[nH]c1=O | -2% | -17% | 26% | -22% | 3% | 19
COc1ccc(C(=O)NCC(=O)N=Nc2c(O)n(C)c3ccccc23)cc1OC | -9% | nt | nt | nt | nt | -61*
Cc1cc(C)c2cc(CN(Cc3ccco3)C(=O)NCc3ccccc3)c(=O)[nH]c2c1 | -1% | -17% | 2.8µM* | ? | ? | -29
C[n+]1c2n(c3ccccc31)N=C(c1ccccc1)CS2 | ? | -6% | ? | ? | -19% | -92*
COc1ccc(CCNCc2c(C(=O)O)c(C)n(Cc3c(F)cccc3Cl)c2C)cc1OC | -6% | 4% | 1%[46.1 µM] | 8%[46.1 µM] | 4% | -2
COc1cc(C2C(C#N)=C(N)Oc3cc(O)ccc32)cc(OC)c1OC (centres undefined) | nt | -17% | 1.8µM* | ? | -23% | -89*
COc1ccccc1Oc1cc(C#N)c(C#N)cc1-n1nnc2ccccc21 | ? | -25% | ? | ? | -22% | -92*
Cc1cc(=O)n(Cc2c(F)cccc2Cl)c2c1c(C)nn2-c1cccc(F)c1 | -19% | -1% | nt | 14%[46.1 µM] | -5% | 6
CC(=O)Nc1ccc(CN(C)c2c(C)nc3ccc(C(=O)N(C)Cc4ccccc4)cn23)cc1 | -17% | 13% | nt | nt | 9% | 1
COc1ccc(C2CCCN2C(=O)Nc2ccc(Cl)cc2)cc1OC (centres undefined) | -8% | i | nt | nt | -21% | -72*
CC1=NC(=O)C(C#N)C=C1c1ccncc1 (centres undefined) | nt | nt | 0% | nt | nt | nt
COCCn1c(SCC(=O)Nc2cc(C)on2)nc2ccccc2c1=O | -10% | nt | nt | nt | nt | -9
CCCCc1ccc(Nc2ncnc3nc[nH]c23)cc1 | 19% | 10µM* | nt | nt | -29% | 25
CC(C)=CCC/C(C)=C/CO/N=C1\C[C@@H](O)[C@@H](O)[C@@H]2[C@@H]3C(=O)N(Cc4ccc5c(c4)OCO5)C(=O)[C@@H]3CC[C@@H]12 | nt | nt | -17%[14.2 µM] | nt | nt | nt
CCCCn1nnnc1C(c1cc2ccccc2o1)N1CCN(c2ccccc2F)CC1 (centres undefined) | 24% | -14% | nt | nt | -11% | 9
O=C(O)c1cccc(NC2=C(Cl)C(=O)c3ccccc3C2=O)c1 | ? | nt | nt | nt | nt | -100*
NNC(=O)C1CC1c1ccc(Cl)cc1 (centres undefined) | -17% | -19% | 0% | 2.6µM* | -9% | -22
Cn1ncc(C(=O)N2CCN(c3ccccc3F)CC2)c1C1CCN(C(=O)OC(C)(C)C)CC1 | -5% | -7% | nt | ? | -11% | ?
O=C(c1ccccc1)N1CC2ON=C(c3c(F)cccc3Cl)C2C1 (centres undefined) | nt | nt | nt | nt | nt | -4
Cc1ccc(NC(=O)/C=C/c2ccco2)cc1F | 11% | ? | nt | ? | -20% | 0
Cc1nn(C)c(C)c1CNC(=O)c1nn2c(c1Cl)NC(c1cccs1)CC2C(F)(F)F (centres undefined) | nt | ? | ? | -22% | ? | -86*
O=C(/C(=N/N=C/c1ccc(O)c(O)c1O)c1ccccc1)c1ccccc1 | -27% | -22% | ? | 8.9µM* | -27% | 14
O=C(CCCN1C(=O)/C(=C/c2cccs2)SC1=S)Nc1cccc(O)c1 | 0% | i | ? | ? | ? | -100*
